Hits are enriched below; roughly 1.3% of the tested compounds scored in any of these assays.
NTR1 ag: activates human neurotensin receptor 1. NTR1-U2OS beta-arrestin-GFP spot imaging, agonist mode. AID 493036. activation, % at 20 µM. P30989. 0.17% of 330,000 active;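 active = activation at or above 40% of the spot to cytoplasm intensity ratio, with at least 20 cells analyzed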;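 note: 0% = DMSO without peptide and 100% = 100 nM NTR1 peptide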
Beta2AR agonist: agonists of human beta-2 adrenergic receptor inducing internalization; 0.43% of 340,000 active; Am2.2-beta2AR cells, FAP receptor internalization, flow cytometry; response, % (concentration not given with the values); P07550;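 active = response above a set limit, near 3 SD of response in nonfluorescent compounds, cut at about 42% in these data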
Target sequence (P07550 whole entry, looked up): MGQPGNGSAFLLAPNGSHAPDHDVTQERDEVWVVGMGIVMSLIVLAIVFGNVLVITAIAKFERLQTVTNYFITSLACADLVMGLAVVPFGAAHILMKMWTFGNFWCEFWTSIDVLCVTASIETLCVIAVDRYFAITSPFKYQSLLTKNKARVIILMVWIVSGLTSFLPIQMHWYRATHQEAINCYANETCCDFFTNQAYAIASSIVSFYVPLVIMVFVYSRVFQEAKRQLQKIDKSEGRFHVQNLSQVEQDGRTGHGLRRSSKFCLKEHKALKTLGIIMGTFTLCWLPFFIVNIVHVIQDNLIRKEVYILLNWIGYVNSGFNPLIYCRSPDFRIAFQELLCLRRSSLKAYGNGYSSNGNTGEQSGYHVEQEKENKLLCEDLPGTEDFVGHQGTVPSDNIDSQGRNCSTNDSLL
VLA-4 inh: inhibition in a human VLA-4 binding assay; P13612; AID 2557; 0.2% of 330,000 active; inhibition, % (about 7 µM as worked out from the volumes in the protocol); VLA-4 expressing cells, ligand binding flow cytometry; in the data active = inhibition above about 50%
GRK2 inh: blocks RNA aptamer binding to human GRK2. 0.59% of 330,000 active. inhibition of aptamer binding, % at 10 µM. AID 488847. P25098. bead flow cytometry, FAM-aptamer displacement from GRK2;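 active = inhibition of aptamer binding above 40%, roughly 3 SD of noise, on plates passing a quality check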;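 note: median bead fluorescence of bound FAM aptamer so fluorescent compounds give negative values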
Bfl-1 A1 inh: inhibitors of the anti-apoptotic protein A1, read as caspase activation; AID 2462; 0.066% of 330,000 active; MEF A1-2A-BIM cells, Caspase-Glo 3/7 luminescence, 3 h; percent of clofoctol response, vehicle zero; caspase activation, % (test concentration not listed);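 active = over half of replicate activation scores above 10%, or exactly half above 10 with the replicate mean above 10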
* = called active by the depositor.

Results for COC(=O)c1ccccc1NC(=O)c1nc(S(=O)(=O)Cc2ccccc2)ncc1Cl ?
NTR1 ag: 2.9; Beta2AR agonist: 51.9*; VLA-4 inh: 38.6; GRK2 inh: 0.0; Bfl-1 A1 inh: 0.5

What do the screens show for `Cc1ccc(S(=O)(=O)NC(=O)C2CCCCC2)cc1`?
NTR1 ag: -1.9; Beta2AR agonist: 4.7; VLA-4 inh: 1.2; GRK2 inh: 0.0; Bfl-1 A1 inh: 0.3

How did Cc1cc(C)n(-c2nc(NCCO)c3c4c(sc3n2)CCCC4)n1 do in these assays?
NTR1 ag: 5.5; Beta2AR agonist: -7.3; VLA-4 inh: -0.6; GRK2 inh: 9.0; Bfl-1 A1 inh: 0.7

Results for Oc1ccccc1C1CCCCC1c1ccccc1 (stereo unspecified) ?
Beta2AR agonist: 14.4; VLA-4 inh: 2.1; GRK2 inh: 2.0; Bfl-1 A1 inh: inconclusive

Results for O=C(CNS(=O)(=O)c1ccccc1)N1CCc2ccccc2C1 ?
NTR1 ag: -0.2; Beta2AR agonist: -1.9; VLA-4 inh: -1.7; GRK2 inh: 3.0; Bfl-1 A1 inh: 0.7

How did O=C(CNS(=O)(=O)c1ccc2ccccc2c1)OCc1csc(-c2ccccc2)n1 do in these assays?
NTR1 ag: -0.8; Beta2AR agonist: 4.2; VLA-4 inh: 0.2; GRK2 inh: 100.0*; Bfl-1 A1 inh: -0.2

How did COCCNC(=O)C(c1ccc(F)cc1)N(C(=O)CCC(=O)Nc1ccccn1)C1CCCCC1 (stereo unspecified) do in these assays?
NTR1 ag: 0.3; Beta2AR agonist: -8.6; VLA-4 inh: 6.2; GRK2 inh: 0.0; Bfl-1 A1 inh: 0.5

What do the screens show for `CCS(=O)(=O)C1=NN2C(=N)/C(=C\c3ccc(OS(=O)(=O)c4ccccc4)c(OC)c3)C(=O)N=C2S1`?
NTR1 ag: -0.4; VLA-4 inh: 7.8; GRK2 inh: 41.0*; Bfl-1 A1 inh: 0.6

How did COc1cc2[nH]c(=O)n(CCC(=O)N3CCc4ccccc4C3)c(=O)c2cc1OC do in these assays?
NTR1 ag: -0.5; Beta2AR agonist: 0.8; VLA-4 inh: 9.9; GRK2 inh: 2.0; Bfl-1 A1 inh: 0.9

What do the screens show for `CC(C)(C)[C@H](N)C(=O)N[C@H]1CCC2C3CC=C4C[C@@H](O)CC[C@]4(C)C3CC[C@@]21C` (stereo partly specified)?
NTR1 ag: 36.2; Beta2AR agonist: 28.4; VLA-4 inh: 0.9; GRK2 inh: 1.0; Bfl-1 A1 inh: 11.4*

What do the screens show for `COc1cc(NS(=O)(=O)c2ccc(C)cc2)c2ncccc2c1`?
NTR1 ag: 2.9; Beta2AR agonist: 31.0; VLA-4 inh: 8.6; GRK2 inh: 1.0; Bfl-1 A1 inh: 0.1

What do the screens show for `N#CCC(=O)N/N=C/c1ccc(N2N=C(c3ccccc3)CC2c2ccccc2)cc1` (stereo unspecified)?
NTR1 ag: 1.3; Beta2AR agonist: -72.5; VLA-4 inh: -178.5; GRK2 inh: 67.0*; Bfl-1 A1 inh: -0.2

How did Cc1cc(OCCCCN2C(=O)NC(C)(C)C2=O)cc(C)c1Cl do in these assays?
NTR1 ag: 5.0; Beta2AR agonist: -3.1; VLA-4 inh: 1.2; GRK2 inh: 1.0; Bfl-1 A1 inh: inconclusive

Results for CCN1CCN(CCNC(=O)c2ccc(/C=C3\Sc4ccccc4N(Cc4ccccc4F)C3=O)cc2)CC1 ?
NTR1 ag: 37.4; Beta2AR agonist: 55.4*; VLA-4 inh: 3.1; GRK2 inh: 0.0; Bfl-1 A1 inh: -0.6

What do the screens show for `CN1CCN(CCCNC(=O)c2ccc(/C=C3/Sc4ccccc4N(Cc4cccc(Cl)c4)C3=O)cc2)CC1`?
Beta2AR agonist: 23.6

What do the screens show for `CCOc1ccc(CNC2CCCCCCC2)cc1OC`?
NTR1 ag: -0.4; Beta2AR agonist: -2.2; VLA-4 inh: 19.1; GRK2 inh: 0.0; Bfl-1 A1 inh: 12.3*

How did CC1=C(C(=O)Nc2ccc(C(=O)N3CCN(c4cccc(Cl)c4)CC3)cc2)SCCO1 do in these assays?
NTR1 ag: 2.8; Beta2AR agonist: 2.3; VLA-4 inh: 19.0; GRK2 inh: 1.0; Bfl-1 A1 inh: 0.1

How did Cc1ccc(NC(=O)c2ccc(N/N=C/c3cccc(O)c3)c([N+](=O)[O-])c2)cc1 do in these assays?
NTR1 ag: 3.3; Beta2AR agonist: 7.1; VLA-4 inh: 0.8; GRK2 inh: 4.0; Bfl-1 A1 inh: 36.0*

What do the screens show for `O=C(O)C1=CC(=C(c2ccc(O)c(C(=O)O)c2)c2ccc(O)c(C(=O)O)c2)C=CC1=O`?
VLA-4 inh: 7.0; GRK2 inh: 99.0*; Bfl-1 A1 inh: 0.6

Results for CCOc1cc(/C=N/N=C(N)N)ccc1OCc1ccc(Cl)cc1 ?
Beta2AR agonist: 45.8*; VLA-4 inh: 16.9; GRK2 inh: 0.0; Bfl-1 A1 inh: 0.2

High-throughput results: PubChem, several laboratories
